CBFb-RUNX1 inh: qHTS Assay for Compounds Blocking the Interaction Between CBF-beta and RUNX1 for the Treatment of Acute Myeloid Leukemia; Runt-related transcription factor 1 (Homo sapiens) + Core-binding factor subunit beta …; Potency, µM (doses to about 59.8 µM), inactives show at the top dose activity, negative = inhibition, most hits filed as inhibitors; 230,000 tested, under 10 active; AID 1477, 2009; AlphaScreen CBFb-His/RUNX1-biotin binding, biochemical; further: % of control where 0% means no effect
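Bead-based AlphaScreen assay; binding partners His-tagged CBF-beta and biotinylated RUNX1 at 30 nM each. Compound exposure 15 min after a 20-min protein preincubation; bead step 90 min; all steps at room temperature.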
PNC assembly inh: High Content Assay for Compounds that inhibit the Assembly of the Perinucleolar Compartment; PC3M PTB-GFP, PNC prevalence imaging, 16 h; active compounds read low; activity change (PNC), negative = inhibition, % at 10 µM; 140,000 tested, 3.1% active; AID 2417, 2010;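 active means readout at or below -70, meaning at least 70% loss of cells showing the perinucleolar compartment, a nuclear body marking cancer cells; inconclusive means readout between -30 and a set limit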;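 further: plate controls were DMSO wells for no effect and camptothecin positive control wells for full effect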
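Read-out is percentage of cells bearing a perinucleolar compartment, from automated 20x imaging of fixed, Hoechst-stained PC3M PTB-GFP cells. Cells were seeded 4 h, then exposed 16 h to compound (23 nl of library stock) in duplicate plates.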
ALDH1A1 block: qHTS Assay for Inhibitors of Aldehyde Dehydrogenase 1 (ALDH1A1); Purified ALDH1A1, NADH fluorescence, propionaldehyde substrate; Potency, µM (highest dose often 75.3 µM), for the others: at the top dose activity, negative = inhibition, actives largely listed as inhibitors; 220,000 tested, 7.3% active; active means well fitted inhibition curve with a large enough effect, not every such curve was filed as active; inconclusive means small, poorly fitted or top-dose-only effect, or another doubt; inactive means no such curve, though single readings can be large or run the other way;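 further: potency means the concentration at half of the fitted maximal effect; plate controls were no enzyme wells and a reference inhibitor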
Target sequence (P00352 whole entry, looked up): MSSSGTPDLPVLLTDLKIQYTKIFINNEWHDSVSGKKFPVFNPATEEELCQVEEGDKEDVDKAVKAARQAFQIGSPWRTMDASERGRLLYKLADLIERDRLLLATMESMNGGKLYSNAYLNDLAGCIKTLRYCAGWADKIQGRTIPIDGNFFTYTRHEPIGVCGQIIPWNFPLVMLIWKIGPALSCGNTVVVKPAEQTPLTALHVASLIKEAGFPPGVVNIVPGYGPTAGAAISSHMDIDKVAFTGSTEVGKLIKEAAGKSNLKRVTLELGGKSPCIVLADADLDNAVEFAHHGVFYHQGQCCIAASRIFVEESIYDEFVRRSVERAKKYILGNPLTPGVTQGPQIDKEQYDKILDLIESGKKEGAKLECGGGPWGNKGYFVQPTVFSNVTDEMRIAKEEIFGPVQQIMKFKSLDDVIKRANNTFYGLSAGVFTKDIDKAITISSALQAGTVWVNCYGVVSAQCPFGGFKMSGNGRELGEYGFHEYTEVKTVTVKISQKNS
HPGD block: qHTS Assay for Inhibitors of HPGD (15-Hydroxyprostaglandin Dehydrogenase); purified HPGD, NADH fluorescence kinetic, PGE2 substrate; 150,000 tested, 4.3% active; AID 894, 2007; Potency, µM, without a hit: top-dose activity change, negative = inhibition, hits mostly inhibitors; active means well fitted inhibition curve with a large enough effect, not every such curve was filed as active; inconclusive means small, poorly fitted or top-dose-only effect, or another doubt; inactive means no such curve, though single readings can be large or run the other way; further: potency means the concentration at half of the fitted maximal effect; on the % scale 0 is the no-effect control and ±100 the full control effect
Target sequence (P15428 whole entry, looked up): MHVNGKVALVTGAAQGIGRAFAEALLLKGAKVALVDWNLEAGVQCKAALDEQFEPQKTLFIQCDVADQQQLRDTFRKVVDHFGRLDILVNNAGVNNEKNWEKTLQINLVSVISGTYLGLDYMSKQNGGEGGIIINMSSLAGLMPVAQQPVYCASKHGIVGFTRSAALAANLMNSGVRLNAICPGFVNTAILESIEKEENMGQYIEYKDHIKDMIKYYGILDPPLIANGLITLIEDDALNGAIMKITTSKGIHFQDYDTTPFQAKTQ
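20 nM HPGD preincubated 15 min at room temperature with compound in 50 mM Tris-HCl pH 8, 0.01% Tween 20. Started with 1 mM NAD+ and 30 uM prostaglandin E2; NADH fluorescence (360/450 nm) read 5 times over 30-s intervals, last minus first.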
HTT cytoprotect: qHTS Multiplex Assay to Identify Dual Action Probes in a Cell Model of Huntington: Cytoprotection (ATP) | PC12 HTT-Q103 induced, cytoprotection, ATP luminescence, 40 h | Potency, µM (highest dose often 56.4 µM), inactives show cytoprotection (ATP increase), most hits filed as activators | 230,000 tested, 0.14% active; further: potency means the concentration at half of the fitted maximal effect; % of control where 0% means no effect; nearly all actives have a fitted effect of over 45% in size
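PC12 cells with ecdysone-inducible HTT exon 1 Q103-GFP, induced with 100 nM tebufenozide and co-treated with library compounds in a dose series (1536-well, 1500 cells/well). Cytoprotection read as ATP content by ATPlite luminescence.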
HTT aggregate: qHTS Multiplex Assay to Identify Dual Action Probes in a Cell Model of Huntington: Aggregate Formation (GFP); PC12 HttQ103-GFP aggregates, Acumen cytometry, 40 h; Potency, µM (top dose mostly 46.1 µM), without a hit: at the highest dose activity change, negative = inhibition, hits mostly inhibitors; 220,000 tested, 1.1% active; further: potency means the concentration at half of the fitted maximal effect; on the % scale 0 is the no-effect control and ±100 the full control effect; nearly all actives have a fitted effect of over 60% in size
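Using laser scanning cytometry, GFP-positive aggregates were counted after lysis of PC12 cells induced with 100 nM tebufenozide to express HTT exon 1 Q103–GFP. Compounds were tested in titration.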
Numbers without * were called inactive; ? = inconclusive; nt = no result shown; [ ] = remark or other dose. Only some compounds are listed: those with a hit (about 11% of all), similar ones and a draw of the others. Unless noted, the call rests on the fitted dose curve; in most records, active means well fitted curve in the direction sought with a large enough effect; inconclusive means small, poorly fitted or top-dose-only effect, or another doubt; inactive means no such curve, though single readings can be large; an effect the other way counts as inactive or inconclusive.

SMILES	CBFb-RUNX1 inh	PNC assembly inh	ALDH1A1 block	HPGD block	HTT cytoprotect	HTT aggregate
C/C(N)=C(/C#N)C(=O)COC(=O)c1cc(C)n(-c2ccc(F)cc2)c1C	2%	-129*	13µM*	-27%	-9%[10 µM]	1%
COc1ccccc1CNc1cc(-c2cccc(NS(C)(=O)=O)c2)ncn1	nt	nt	-2%	-23%	-8%	nt
COc1ccc(NC2c3ncccc3C(=O)N2Cc2cccs2)cc1 (centres undefined)	-1%	nt	3.2µM*	nt	-105%	12%
CN1CCN(C(=O)/C(C#N)=C/c2ccc(F)cc2)CC1	7%	nt	1.8µM*	nt	-16%	-5%
COc1ccc(C2C(C(=O)NCC3CCCO3)CCC(=O)N2c2ccc3c(c2)OCO3)cc1 (centres undefined)	1%	18	14µM*	5%	28%	-9%
O=C(CCC(=O)OCC(=O)c1ccc(Cl)cc1Cl)Nc1cccc2cccnc12	4%	26	28µM*	-17%	-17%	-17%
O=C(COc1ccc(/C=N/NC(=O)c2ccccc2O)cc1)Nc1ccccc1	1%	nt	?	nt	-32%	-5%
O=C(CSc1nnnn1-c1ccc2c(c1)OCCO2)OC1CCCCC1	18%	-9	5µM*	-25%	8%[10 µM]	0%
OC[C@H]1O[C@@H]2O[C@H]3[C@H](O)[C@@H](O)[C@@H](O[C@H]4[C@H](O)[C@@H](O)[C@@H](O[C@H]5[C@H](O)[C@@H](O)[C@@H](O[C@H]6[C@H](O)[C@@H](O)[C@@H](O[C@H]7[C@H](O)[C@@H](O)[C@@H](O[C@H]1[C@H](O)[C@H]2O)O[C@@H]7CO)O[C@@H]6CO)O[C@@H]5CO)O[C@@H]4CO)O[C@@H]3CO	4%[21.7 µM]	nt	?	3%	-22%	-5%
CCN(C(=O)CSc1ncnc2sc(C)c(C)c12)C1CCS(=O)(=O)C1 (centres undefined)	5%	nt	?	nt	-27%	4%
O=C1c2cccnc2C(Nc2ccc(Br)cc2)N1Cc1cccs1 (centres undefined)	-6%	nt	6.3µM*	nt	-17%	-19%
COC(=O)CCN1CCc2cc(N=Nc3ccc([N+](=O)[O-])cc3)ccc21	-18%	nt	nt	nt	-37%[10 µM]	6%[9.22 µM]
COc1ccc(S(=O)(=O)Nc2cc(C(C)C)c(O)cc2C)cc1	0%	-3	0.32µM*	-4%	9%	7%
N#C/C(=C\c1ccc(N2CCOCC2)o1)c1nc2ccccc2[nH]1	-16%	37	?	-14%	-60%	-31%
S=C(c1ccc(Cl)cc1)N1CCN(Cc2ccccc2)CC1	-4%	nt	-18%	nt	-32%[1.9 µM]	-6%[9.22 µM]
CCCn1c(N2CCC(Cc3ccccc3)CC2)nc2c1c(=O)[nH]c(=O)n2C	-3%	-19	?	-8%	-29%	-2%
Cc1c(N2C(=O)/C(=C3/C(=O)N(C)c4ccccc43)SC2=S)c(=O)n(-c2ccccc2)n1C	-5%	119	0%	7%	-43%	-1%
CCOC(=O)c1ccc([N+](=O)[O-])cc1NC(C)=O	-5%	-92*	12%	4%	8%[10 µM]	-6%
COc1cc(NC(=O)CN2CCN(c3ccccc3F)CC2)cc(OC)c1	5%	?	22µM*	-3%	-6%	2%
Oc1ccccc1C=NC1=NN(c2cccc(C(F)(F)F)c2)CC1	-23%	-15	22µM*	-20%	-5%[10 µM]	-30%
O=S(=O)(c1ccccc1)c1nc(-c2ccco2)oc1N1CCOCC1	-4%	7	7%	-3%	-3%	0%
O=C(Cn1nc(-c2ccc(F)cc2)ccc1=O)Nc1ccc(C(=O)NC2CC2)cc1	-1%	37	5%	28µM*	-6%	-9%
COc1ccc(C(=O)Cn2c(NCCO)nc3ccccc32)cc1	-5%	nt	1%	nt	-2%[10 µM]	-3%[9.22 µM]
C[C@@H](C(=O)NCc1cccc2ccccc12)[C@H]1C[C@]1(C)[C@H](NC(=O)OCc1ccccc1)c1ccccc1	10%	nt	?	?	-4%	nt
COc1ccc2c(c1)CCC1C2=NN(/C(C)=C/C(C)=O)C1c1cccc(F)c1 (centres undefined)	2%	nt	28µM*	nt	2%[10 µM]	12%[9.22 µM]
SMILES	CBFb-RUNX1 inh	PNC assembly inh	ALDH1A1 block	HPGD block	HTT cytoprotect	HTT aggregate
O=C(NCc1ccc2c(c1)OCO2)c1ccc(C2SCC(=O)N2Cc2ccco2)cc1 (centres undefined)	nt	?	7.1µM*	?	3%	2%
COc1ccc(N(C)S(=O)(=O)c2cccc(C(=O)N(C)Cc3ccc(C)o3)c2)cc1	7%	nt	10µM*	nt	-13%	21%
CCN(CC)CCCOC(=O)C(c1ccccc1)c1ccccc1	4%	nt	-16%	nt	-12%	15%
Cc1ncoc1C(=O)Nc1ccc2c(c1)OCCO2	2%	?	10%	-3%	-42%	-25%
CCCCC/C=C\C\C=C/C=C/C=C/[C@@H](SCC(NC(C)=O)C(=O)O)[C@@H](O)CCCC(=O)O (some centres undefined)	-5%	nt	7%	-4%	-6%	nt
O=C(O)CNC(=O)c1ccc(CO)o1	6%[21.7 µM]	nt	?	-12%	-50%	nt
Cc1ccc([N+](=O)[O-])cc1NC(=O)C[n+]1ccccc1	1%	nt	8%	nt	nt	nt
Cc1ccc(N=Cc2sc(O)c3ccccc23)cc1	?	?	?	-18%	3%[10 µM]	-16%
CC1=C(C(=O)N(C)C)C(c2cccc(Cl)c2)NC(=O)N1 (centres undefined)	2%	35	2%	-12%	-4%[10 µM]	4µM*
COc1cc(C2C3C(C)N(C)C(=O)N(C)C3N(C)C(=O)N2C)ccc1O (centres undefined)	-2%	-100*	11%	-12%	15%[10 µM]	6%
O=C(NC(=S)N1CCCc2ccccc21)c1ccccc1	-10%	91	?	-10%	29%	-26%
CN1CCN(C(=O)c2ccc(C3SCC(=O)N3Cc3ccco3)cc2)CC1 (centres undefined)	?	?	?	13µM*	10%	9%
CS(=O)(=O)Nc1nnc(Cc2ccccc2)s1	-3%	-100*	-8%	-24%	-9%[10 µM]	-3%
Nc1cc(Cl)c([N+](=O)[O-])cc1O	5%[21.7 µM]	nt	?	-8%	19%	nt
O=C(CNC(c1ccccc1)c1ccccc1)Nc1cc([N+](=O)[O-])ccc1Cl	7%	-12	7.1µM*	-29%	20%[10 µM]	-2%
COc1ccc(N=CC2=C(O)CC(C)(C)CC2=O)cc1OC	6%	nt	nt	nt	-5%[10 µM]	-7%[9.22 µM]
c1ccc(-c2nc3nonc3nc2-c2ccccc2)cc1	?	39	-10%	-6%	-140%	3.2µM*
Cc1cc(C)n2nc(SCC3COc4ccccc4O3)nc2n1 (centres undefined)	0%	5	-4%	7.1µM*	-7%[1.9 µM]	4%
O=C(CSc1ccc(-c2ccco2)nn1)N1CCCC1	-3%	nt	?	nt	12%	-10%
C=CCn1c(NCc2cc(C)ccc2O)nc2ccccc21	-1%	?	-7%	-28%	-8%	-21%
